{"source": "PubChem BioAssay (NCI)", "note": "This is part of a sample that, as a whole, favours compounds with a hit. Of some 83,000 tested, about 20% had one in any assay.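 Values shown are percent growth following 48 h exposure of cells in 96-well plates to a single concentration of compound; below 10 was considered active.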 Unmarked numbers belong to inactive results. Activity calls are given as the source filed them."}
{"tested_on": "HCT-15 colon", "experiment": "NCI-60 one-dose screen, 48 h (100 = growth as untreated, 0 = no growth, -100 = all killed)", "conditions": "10 µM unless noted"}
{"smiles": "COc1ccc(/C=C/c2nc(Nc3ccc(S(=O)(=O)Nc4cc(C)on4)cc3)c3ccccc3n2)cc1", "growth": "48.8%"}
{"smiles": "NS(=O)(=O)c1ccc(CCN2C(=O)c3cc(Cl)c(Cl)cc3C2=O)cc1", "growth": "103%"}
{"smiles": "C/C=C(\\C)C(=O)NC1=CC[C@@]2(C)C(=CCC3C2CC[C@@]2(C)C3CC[C@@H]2C(C)N(C)C)C1=O", "note": "(stereo partly specified)", "growth": "-32.5% (active)"}
{"smiles": "O=c1c2c(c(=O)n1O)c1c3ccc[nH]c3nc1c1nc3[nH]cccc3c12", "growth": "97%"}
{"smiles": "Cc1ccc(C(=O)/C(=C\\c2ccc([N+](=O)[O-])cc2)S(=O)Cc2ccc(F)cc2)cc1", "note": "(stereo unspecified)", "growth": "7.72% (active)"}
{"smiles": "O=C(Nc1ncc(Cc2cc(Cl)ccc2Cl)s1)c1cccs1", "growth": "23.5%"}
{"smiles": "O=C(C[n+]1cccc2ccccc21)c1ccc(O)c(O)c1", "growth": "20.8%"}
{"smiles": "OCc1cnccc1NCCCCOc1ccc(Oc2ccccc2)cc1", "growth": "49.8%"}
{"smiles": "Oc1cccc(CCc2ccc(Oc3cc(CCc4cccc(O)c4)cc(O)c3O)cc2)c1", "growth": "39.1%"}
{"smiles": "CC/C(=C\\c1ccc(OC)cc1)C(=O)c1ccc(OC)cc1", "growth": "92.7%"}
{"smiles": "CN1C(N2CCN(S(=O)(=O)c3ccccc3)CC2)=NS(=O)(=O)c2ccccc21", "growth": "113%"}
{"smiles": "O=C1Nc2ccc(F)cc2/C1=C\\c1c(-c2ccccc2)nc2ccccn12", "growth": "51.9%"}
{"smiles": "O=C(Cn1c(C(=O)c2ccccc2)nc2ccccc21)c1ccc(F)cc1", "growth": "44.4%"}
{"smiles": "COc1ccc(C(=O)c2nc3ccccc3n2CC(=O)c2ccc(Cl)cc2)cc1", "growth": "17.4%"}
{"smiles": "CC(=O)[C@@H]1CC[C@]2(C(N)=O)CC[C@]3(C)[C@H](CC[C@@H]4[C@@]5(C)CCCNC(C)(C)[C@@H]5CC[C@]43C)[C@@H]12", "growth": "70.7%"}
{"smiles": "Oc1c(Cl)cc(Cl)c(Cl)c1CNCCNCc1c(O)c(Cl)cc(Cl)c1Cl", "growth": "25.1%"}
{"smiles": "O=C1Nc2cc(Cl)ccc2/C1=C\\c1c(-c2ccc(F)cc2)nc2ccccn12", "growth": "12.5%"}
{"smiles": "O=C(NO)c1ccc(-n2nc(-c3ccccc3)c3ccccc32)cc1", "growth": "18.5%"}
{"smiles": "O=C(CNCCN1CCOCC1)N1c2cccc3cccc(c23)N(C(=O)CNCCN2CCOCC2)C1c1cn(-c2ccccc2)nc1-c1cccc([N+](=O)[O-])c1", "growth": "43.6%"}
{"smiles": "O=C1c2cccc3c(-c4ccc5c(c4)ncn5C4CCCCC4)ccc(c23)C(=O)N1CCO", "growth": "98.5%"}
{"smiles": "CC(=O)Oc1ccc(/C=N/NC(N)=S)nc1", "growth": "92%"}
{"smiles": "NC(=S)N1N=C(c2ccccc2)CC1c1cn(-c2ccccc2)nc1-c1ccc(OCc2ccccc2)cc1", "note": "(stereo unspecified)", "growth": "106%"}
{"smiles": "Cc1ccc(-c2nc3ccccn3c2/C=C2/C(=O)Nc3cc(Cl)ccc32)cc1", "growth": "53.3%"}
{"smiles": "Clc1ccc(-c2ccc(CNCC3CCNCC3)o2)c(-c2ccccc2)c1", "growth": "-76.3% (active)"}
{"smiles": "CC(=O)[C@H]1CCC/C=C/[C@@H]2C[C@H](O)C[C@H]2[C@H](O)/C=C/C(=O)O1", "growth": "11.9%"}
{"smiles": "CCOC(=O)c1cc(C(=O)c2ccc(Br)cc2)n2ccc(/C=C/c3cc[n+](CC(=O)c4ccc(OC)cc4)cc3)cc12", "growth": "70.7%"}
{"smiles": "COc1ccc(/C=C/c2nc(Nc3ccc(S(=O)(=O)Nc4nc(C)cc(C)n4)cc3)c3ccccc3n2)cc1", "growth": "50.5%"}
{"smiles": "Cc1ccc(C(=O)/C(=C/c2ccc([N+](=O)[O-])cc2)SCc2ccc(Cl)cc2)cc1", "growth": "8.64% (active)"}
{"smiles": "O=C1c2c(c3c4cccc(F)c4[nH]c3c3ccc4ccccc4c23)C(=O)N1O", "growth": "15.5%"}
{"smiles": "COc1ccc(C(=O)C2C(C#N)C(C#N)C3C=Cc4ccccc4N32)cc1", "note": "(stereo unspecified)", "growth": "16.9%"}
{"smiles": "CCOC(=O)CC1CSC(N/N=C/c2ccc(-n3cccn3)cc2)=N1", "note": "(stereo unspecified)", "growth": "104%"}
{"smiles": "CC(C)N1C(=O)/C(=C2\\SC(=S)N(C(C)C)C2=O)SC1=S", "growth": "98.5%"}
{"smiles": "CC(C)(C)[Si](C)(C)OC1[C@@H](O[Si](C)(C)C(C)(C)C)[C@@H](CNC(=O)NC(=O)CCl)O[C@H]1n1cnc2c(NC(=O)Nc3ccccc3)ncnc21", "note": "(stereo partly specified)", "growth": "37.5%"}
{"smiles": "COc1ccc(-c2nc3sccn3c2/C=C/C(=O)c2ccc3c(c2)OCO3)cc1", "growth": "59.3%"}
{"smiles": "O=C1c2ccccc2C(=O)c2c([N+](=O)[O-])ccc(Cl)c21", "growth": "75.9%"}
{"smiles": "COc1ccc(/C=C/c2nc(Nc3cccc(NC(C)=O)c3)c3ccccc3n2)cc1", "growth": "70.9%"}
{"smiles": "Cc1ccc(-n2nc3c(c(C#N)c2=O)CC(c2ccccc2[N+](=O)[O-])C([N+](=O)[O-])=C3O)cc1", "note": "(stereo unspecified)", "growth": "84.1%"}
{"smiles": "COc1cc(OC)cc(C(=O)C[n+]2cccc3cc[nH]c32)c1", "growth": "108%"}
{"tested_on": "HT29 colon", "experiment": "NCI-60 one-dose screen, 48 h (100 = growth as untreated, 0 = no growth, -100 = all killed)", "conditions": "10 µM unless noted"}
{"smiles": "COc1ccc(/C=C/c2nc(Nc3ccc(S(=O)(=O)Nc4cc(C)on4)cc3)c3ccccc3n2)cc1", "growth": "69.3%"}
{"smiles": "NS(=O)(=O)c1ccc(CCN2C(=O)c3cc(Cl)c(Cl)cc3C2=O)cc1", "growth": "89.3%"}
{"smiles": "C/C=C(\\C)C(=O)NC1=CC[C@@]2(C)C(=CCC3C2CC[C@@]2(C)C3CC[C@@H]2C(C)N(C)C)C1=O", "note": "(stereo partly specified)", "growth": "-19.7% (active)"}
{"smiles": "O=c1c2c(c(=O)n1O)c1c3ccc[nH]c3nc1c1nc3[nH]cccc3c12", "growth": "89.7%"}
{"smiles": "Cc1ccc(C(=O)/C(=C\\c2ccc([N+](=O)[O-])cc2)S(=O)Cc2ccc(F)cc2)cc1", "note": "(stereo unspecified)", "growth": "-49.1% (active)"}
{"smiles": "O=C(Nc1ncc(Cc2cc(Cl)ccc2Cl)s1)c1cccs1", "growth": "24.3%"}
{"smiles": "O=C(C[n+]1cccc2ccccc21)c1ccc(O)c(O)c1", "growth": "40.7%"}
{"smiles": "OCc1cnccc1NCCCCOc1ccc(Oc2ccccc2)cc1", "growth": "24.6%"}
{"smiles": "Oc1cccc(CCc2ccc(Oc3cc(CCc4cccc(O)c4)cc(O)c3O)cc2)c1", "growth": "99.2%"}
{"smiles": "CC/C(=C\\c1ccc(OC)cc1)C(=O)c1ccc(OC)cc1", "growth": "90.3%"}
{"smiles": "CN1C(N2CCN(S(=O)(=O)c3ccccc3)CC2)=NS(=O)(=O)c2ccccc21", "growth": "104%"}
{"smiles": "O=C1Nc2ccc(F)cc2/C1=C\\c1c(-c2ccccc2)nc2ccccn12", "growth": "52.1%"}
{"smiles": "O=C(Cn1c(C(=O)c2ccccc2)nc2ccccc21)c1ccc(F)cc1", "growth": "23.3%"}
{"smiles": "COc1ccc(C(=O)c2nc3ccccc3n2CC(=O)c2ccc(Cl)cc2)cc1", "growth": "16.1%"}
{"smiles": "CC(=O)[C@@H]1CC[C@]2(C(N)=O)CC[C@]3(C)[C@H](CC[C@@H]4[C@@]5(C)CCCNC(C)(C)[C@@H]5CC[C@]43C)[C@@H]12", "growth": "3.98% (active)"}
{"smiles": "Oc1c(Cl)cc(Cl)c(Cl)c1CNCCNCc1c(O)c(Cl)cc(Cl)c1Cl", "growth": "26.8%"}
{"smiles": "O=C1Nc2cc(Cl)ccc2/C1=C\\c1c(-c2ccc(F)cc2)nc2ccccn12", "growth": "4.36% (active)"}
{"smiles": "O=C(NO)c1ccc(-n2nc(-c3ccccc3)c3ccccc32)cc1", "growth": "41.7%"}
{"smiles": "O=C(CNCCN1CCOCC1)N1c2cccc3cccc(c23)N(C(=O)CNCCN2CCOCC2)C1c1cn(-c2ccccc2)nc1-c1cccc([N+](=O)[O-])c1", "growth": "7.37% (active)"}
{"smiles": "O=C1c2cccc3c(-c4ccc5c(c4)ncn5C4CCCCC4)ccc(c23)C(=O)N1CCO", "growth": "83.6%"}
{"smiles": "CC(=O)Oc1ccc(/C=N/NC(N)=S)nc1", "growth": "94.6%"}
{"smiles": "NC(=S)N1N=C(c2ccccc2)CC1c1cn(-c2ccccc2)nc1-c1ccc(OCc2ccccc2)cc1", "note": "(stereo unspecified)", "growth": "95.9%"}
{"smiles": "Cc1ccc(-c2nc3ccccn3c2/C=C2/C(=O)Nc3cc(Cl)ccc32)cc1", "growth": "66.5%"}
{"smiles": "Clc1ccc(-c2ccc(CNCC3CCNCC3)o2)c(-c2ccccc2)c1", "growth": "-78.6% (active)"}
{"smiles": "CC(=O)[C@H]1CCC/C=C/[C@@H]2C[C@H](O)C[C@H]2[C@H](O)/C=C/C(=O)O1", "growth": "4.12% (active)"}
{"smiles": "CCOC(=O)c1cc(C(=O)c2ccc(Br)cc2)n2ccc(/C=C/c3cc[n+](CC(=O)c4ccc(OC)cc4)cc3)cc12", "growth": "34.3%"}
{"smiles": "COc1ccc(/C=C/c2nc(Nc3ccc(S(=O)(=O)Nc4nc(C)cc(C)n4)cc3)c3ccccc3n2)cc1", "growth": "62.2%"}
{"smiles": "Cc1ccc(C(=O)/C(=C/c2ccc([N+](=O)[O-])cc2)SCc2ccc(Cl)cc2)cc1", "growth": "-22.7% (active)"}
{"smiles": "O=C1c2c(c3c4cccc(F)c4[nH]c3c3ccc4ccccc4c23)C(=O)N1O", "growth": "23.8%"}
{"smiles": "COc1ccc(C(=O)C2C(C#N)C(C#N)C3C=Cc4ccccc4N32)cc1", "note": "(stereo unspecified)", "growth": "8.8% (active)"}
{"smiles": "CCOC(=O)CC1CSC(N/N=C/c2ccc(-n3cccn3)cc2)=N1", "note": "(stereo unspecified)", "growth": "99.3%"}
{"smiles": "CC(C)N1C(=O)/C(=C2\\SC(=S)N(C(C)C)C2=O)SC1=S", "growth": "96.8%"}
{"smiles": "CC(C)(C)[Si](C)(C)OC1[C@@H](O[Si](C)(C)C(C)(C)C)[C@@H](CNC(=O)NC(=O)CCl)O[C@H]1n1cnc2c(NC(=O)Nc3ccccc3)ncnc21", "note": "(stereo partly specified)", "growth": "-48.1% (active)"}
{"smiles": "COc1ccc(-c2nc3sccn3c2/C=C/C(=O)c2ccc3c(c2)OCO3)cc1", "growth": "85%"}
{"smiles": "O=C1c2ccccc2C(=O)c2c([N+](=O)[O-])ccc(Cl)c21", "growth": "39.4%"}
{"smiles": "COc1ccc(/C=C/c2nc(Nc3cccc(NC(C)=O)c3)c3ccccc3n2)cc1", "growth": "85%"}
{"smiles": "Cc1ccc(-n2nc3c(c(C#N)c2=O)CC(c2ccccc2[N+](=O)[O-])C([N+](=O)[O-])=C3O)cc1", "note": "(stereo unspecified)", "growth": "113%"}
{"smiles": "COc1cc(OC)cc(C(=O)C[n+]2cccc3cc[nH]c32)c1", "growth": "97.1%"}
